An excerpt weighted towards active compounds, which were near 2.6% of everything screened.
AmpC nodet inh: blocks E. coli AmpC beta-lactamase in absence of detergent; P00811; AmpC nitrocefin hydrolysis, absorbance 480 nm, no detergent; Potency, µM (highest dose often 28.7 µM), for inactives: at the top dose activity change, negative = inhibition; actives 1.8% (n = 71,000); note: % of control where 0% means no effect
Target sequence (P00811 whole entry, looked up): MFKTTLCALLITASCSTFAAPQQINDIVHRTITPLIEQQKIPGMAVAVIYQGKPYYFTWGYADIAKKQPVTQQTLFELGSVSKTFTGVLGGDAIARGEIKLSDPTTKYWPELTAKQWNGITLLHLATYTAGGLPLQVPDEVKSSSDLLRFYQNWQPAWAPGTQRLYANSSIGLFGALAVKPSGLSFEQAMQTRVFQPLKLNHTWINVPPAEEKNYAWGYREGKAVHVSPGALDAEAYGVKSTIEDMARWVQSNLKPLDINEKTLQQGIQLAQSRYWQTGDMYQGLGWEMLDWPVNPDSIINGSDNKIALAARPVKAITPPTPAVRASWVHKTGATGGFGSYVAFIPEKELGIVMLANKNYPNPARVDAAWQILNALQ
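Enzyme, pH 7.0 phosphate. Compound titrations were pre-incubated with AmpC for 15 min at room temperature before nitrocefin (stock 800 uM) addition; product formation was recorded at 480 nm every 20 s for 4 min.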
AmpC det inh: AmpC beta-lactamase inhibition, detergent assay | P00811 | purified AmpC, nitrocefin hydrolysis with detergent | Potency, µM (series often up to 28.7 µM), without a hit: at the top dose activity change, negative = inhibition | actives 0.09% (n = 71,000) | AID 584; active = well fitted curve in the direction sought with a large enough effect; inconclusive = small, poorly fitted or top-dose-only effect; note: % is set by controls: 0 for no effect and ±100 for the full control effect
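E. coli AmpC (5.3 nM) in 20 mM phosphate pH 7.0 with 0.01% Triton X-100, preincubated 15 min RT with compound; nitrocefin (2 uL of 800 uM stock) hydrolysis followed by 480 nm absorbance every 20 s over 4 min.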
LT uptake inh: inhibitors of anthrax lethal toxin internalization; Potency, µM (top dose mostly 40 µM), without a hit: at the top dose activity change, negative = inhibition, actives largely listed as inhibitors; actives 0.67% (n = 70,000); Cells, anthrax lethal toxin internalization, FRET ratio (460/530); AID 912; note: % is set by controls: 0 for no effect and ±100 for the full control effect; nearly all actives have a fitted effect of over 50% in size
Prx2 Sm inh: Schistosoma mansoni Prx2 inhibition. S. mansoni Prx2 activity coupled to TGR/GSH (TGR is thioredoxin glutathione reductase), NADPH fluorescence loss, qHTS. Potency, µM. actives 0.07% (n = 65,000)
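Coupled assay in which S. mansoni TGR passes NADPH reducing equivalents via glutathione to Prx2, which reduces H2O2. Compounds were preincubated 15 min at room temperature with 25 nM TGR/50 nM Prx2 mix. Kinetic NADPH fluorescence loss (ex 365/em 450 nm) was monitored.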
An asterisk follows results filed as active; ? = inconclusive; · = not tested or not shown; [ ] = remark or other dose. Unless noted, calls come from the whole dose curve. Potency is the fitted concentration of half-maximal effect.

SMILES | AmpC nodet inh | AmpC det inh | LT uptake inh | Prx2 Sm inh
CC(C)C[C@@H](CC(=O)N[C@H](CC(=O)N[C@@H]1CCNC[C@H]1C(=O)N[C@H](CC(=O)N[C@@H](CCC(=O)O)CC(=O)O)Cc1c[nH]c2ccccc12)C(C)C)NC(=O)[C@@H]1CCCC[C@H]1N | 133% | -2% | 3% | >57
CCOCCCNC(=O)c1cc2c(-c3ccc(Cl)cc3)nn(C)c2s1 | 130% | 8% | -10% | >57
COc1ccc(-c2cc(-c3ccccc3O)[nH]n2)cc1OC | 46% | 8% | 13µM* | ·
COc1ccc(S(=O)(=O)Cc2ccc(C(=O)NC3CC3)o2)cc1 | 0% | 4% | 9% | >57
C[C@]12CC[C@H]3c4ccc(O)cc4CC[C@@H]3[C@H]1CC[C@@H]2OC(=O)CCC1CCCC1 | 2%[5.75 µM] | -2%[5.75 µM] | -9%[8 µM] | >57
COc1ccccc1CNC(=O)C1CCC(CNc2c(N3CCOCC3)c(=O)c2=O)CC1 (stereo not drawn) | 28% | 12% | ? | >57
CC1CCN(CCCNC(=O)c2cc3c(=O)n(C)c4ccccc4c3n2C)CC1 | 20% | 12% | 6.3µM* | >57
O=C(COC(=O)c1cccc(NC(=O)c2ccco2)c1)c1ccc(Br)cc1 | -24% | 1% | 13µM* | >57
Cc1ccc2c(c1)C(=O)[C@@]1(O)CCN(c3ccccc3)C1=N2 | 18% | 0% | 11% | >57
O=C(C1CCN(S(=O)(=O)c2cccc3cccnc23)CC1)N1CC=C(c2ccccc2)CC1 | 34% | 2% | 13µM* | >57
CC[C@H](C)[C@@H]1O[C@]2(CC[C@@H]1C)C[C@H]1C[C@H](CC=C(C)[C@@H](O[C@H]3C[C@H](OC)[C@H](O[C@H]4C[C@H](OC)[C@H](O)[C@H](C)O4)[C@H](C)O3)[C@@H](C)C=CC=C3CO[C@@H]4[C@@H](O)C(C)=C[C@H](C(=O)O1)[C@@]34O)O2 | 111% | -6% | ? | ?
O=c1cnc2cnc(Oc3cccc(Cl)c3)nc2n1Cc1ccc(F)cc1 | 50% | 0% | 2% | >57
CCOC(=O)N1CCN(c2c(N3CCN(c4ccccn4)CC3)c(=O)c2=O)CC1 | 4µM*[single pt active] | 13% | -10% | >57
COC(=O)c1ccc2c(c1)N(C)CCS2 | 4µM*[single pt active] | 12% | 10% | ·
CN(C)c1ncc2nc(-c3ccc(F)cc3)c(=O)n(C[C@H]3CCCO3)c2n1 | 3% | -1% | ? | >57
COc1ccc(S(=O)(=O)N2CCCC(C(=O)Nc3cccnc3)C2)cc1Cl (stereo not drawn) | 41% | 10% | -10% | >57
CC1=CC(=O)NP(=O)(Oc2ccc3ccccc3c2)N1 (stereo not drawn) | -13% | 5% | ? | 0.57*
CC[C@@](N)(C(=O)O)c1ccc(C(=O)O)cc1 | 42% | 4% | 0% | >57
CCOC(=O)c1ccc(OCc2nc(-c3cccs3)no2)cc1 | -3% | -1% | -36% | >57
O=c1c2ccccc2sn1-c1ccc(S(=O)(=O)N2CCCCC2)cc1 | -7% | -4% | 0.16µM* | >57
Cc1ccc(S(=O)(=O)Cc2ccc(C(=O)N3CCCC3)o2)cc1 | 4µM*[single pt active] | 12% | -5% | >57
N#CC(C#N)=NNc1ccc2cn[nH]c2c1 | -1%[5.75 µM] | -4%[5.75 µM] | -11%[8 µM] | ·
Cc1nnc2ccc(N3CCN(c4ccccn4)CC3)nn12 | 4µM*[single pt active] | 15% | -4% | >57
O=C(Cn1nc(Cc2cccnc2)c2ccccc2c1=O)NCCCN1CCCC1=O | 4% | 8% | -9% | >57
COc1ccc(S(=O)(=O)NCCSCc2ccco2)cc1 | 13µM*[single pt active] | 14% | -4% | >57
SMILES | AmpC nodet inh | AmpC det inh | LT uptake inh | Prx2 Sm inh
COc1ccc(C(=O)CSc2nnc(-c3cc4ccccc4cc3O)n2Cc2ccco2)cc1 | 10µM* | 15% | ? | >57
COc1ccccc1S(=O)(=O)Cc1ccc(C(=O)NC2CCCCC2)o1 | 12% | -1% | -9% | >57
CCOC(=O)C1CCN(CC(O)COc2ccc(C(C)=O)cc2)CC1 (stereo not drawn) | 3.2µM*[single pt active] | 12% | -11% | >57
CNc1nc(-c2ccoc2)nc2ccccc12 | 44% | 7% | 0% | >57
COC(=O)c1ccc(CSc2nc3scc(-c4cccs4)c3c(=O)[nH]2)o1 | 13µM* | -5% | -2% | >57
CCOC(=O)c1c(NC(=O)c2cccs2)sc2c1CCCC2 | -4% | 11% | -21% | ·
O=[N+]([O-])c1ccc2c(N=Nc3ccc4ccccc4c3O)c(O)cc(S(=O)(=O)O)c2c1 | -26%[5.75 µM] | -20%[5.75 µM] | ? | >57
CCOC(=O)CN1C(=O)C(=O)c2cccc(C)c21 | 4µM*[single pt active] | 8% | -10% | >57

Assay outcomes deposited in PubChem by National Center for Advancing Translational Sciences (NCATS).
